The values below come from PubChem BioAssay (Tox21).

Molecules are shown by their SMILES. A number with no mark means an inactive call. Inconclusive results are not listed. Active and inactive are the calls of the source. Unless noted, calls come from the whole dose curve.

Test [1] in a line: Nuclear factor erythroid 2-related factor 2/antioxidant responsive element (Nrf2/ARE) small molecule agonists: qHTS cell viability counter screen in human keratinocytes (AID 1919968; active = well fitted curve in the direction sought with a large enough effect in the repeat runs; an effect the other way counts as inactive or inconclusive; note: nearly all actives have a fitted effect of over 55% in size; note: potency is the fitted concentration of half-maximal effect). The method in brief: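 Seed 1,500 KeratinoSens cells per well, then incubate 5 h at 37 C/5% CO2. Add compounds in DMSO and incubate 23 h. Add CellTiter-Fluor, wait 1 h and read fluorescence.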
Test [2] in a line: Nuclear factor erythroid 2-related factor 2/antioxidant responsive element (Nrf2/ARE) small molecule agonists: luciferase reporter gene qHTS assay in human keratinocytes (AID 1919969). Note: nearly all actives have a fitted effect of over 35% in size. Note: potency is the fitted concentration of half-maximal effect.
Test [3] addresses Gonadotropin-releasing hormone receptor (Homo sapiens) (UniProt P30968). Kind of test: Human gonadotropin-releasing hormone receptor (GnRHR) small molecule agonists, calcium flux assay in GnRHR-HEK293 cells (AID 1920063). Note: nearly all actives have a fitted effect of over 35% in size. Note: potency is the fitted concentration of half-maximal effect. The method in brief:
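Cells: HEK293 stably expressing human GnRHR. Steps: overnight (18 h) culture, 1 h calcium dye loading at 37 C, compound addition, kinetic fluorescence read at 480/540 nm. Each compound tested at 15 concentrations in triplicate.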

Test [4] concerns the target KiSS-1 receptor (Homo sapiens) (UniProt Q969F8). Kind of test: Human kisspeptin (KISS1R) small molecule agonists, calcium flux assay in KISS1R-HEK293 cells (AID 1920064; active = well fitted curve in the direction sought with a large enough effect in the repeat runs; an effect the other way counts as inactive or inconclusive). The essentials:
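Cells plated and incubated 18 h; dye added, 1 h at 37 C; compounds in DMSO pinned in; signal read at 480/540 nm every second for 3 min. Each compound tested at 15 concentrations in triplicate.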

The nature of test [5]: G protein-coupled receptor (GPCR) small molecule agonists, calcium flux assay: HEK293 wild type cell line counter screen (AID 1920065). The method in brief:
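Counter-screen of the Tox21 10K library for non-specific calcium release: dye-loaded cells received compounds in DMSO and were monitored by kinetic fluorescence (480/540 nm, 3 min). Fifteen concentrations, run in triplicate.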

Test [6] can be described thus: p53 small molecule agonists, cell-based qHTS assay with human liver microsomes (AID 1963577). The essentials:
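Compounds act here after metabolic activation: human liver microsomes and NADPH, both at 0.5 mg/mL final, were co-added to p53RE-bla cells. Incubation ran 16 h at 37 C, followed by LiveBLAzer detection.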

The nature of test [7]: p53 small molecule agonists, cell-based qHTS assay with rat liver microsomes (AID 1963578). The method in brief: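 Read-out is beta-lactamase reporter fluorescence (LiveBLAzer, 2 h, room temperature, dark) in p53RE-bla cells treated 16 h at 37 C with compound, rat liver microsomes and NADPH, both 0.5 mg/mL final.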
Test [8] is described as follows: p53 small molecule agonists, cell-based qHTS assay with human liver microsomes: qHTS cell viability counter screen (AID 1963579). Note: nearly all actives have a fitted effect of over 45% in size. The method in brief:
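Cells carrying the p53 response-element beta-lactamase reporter are treated for 16 h at 37 C with test compounds in the presence of human liver microsomes and NADPH (both 0.5 mg/mL final); ATP-based CellTiter-Glo luminescence then reports viability.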

Test [9] in a line: p53 small molecule agonists, cell-based qHTS assay with rat liver microsomes: qHTS cell viability counter screen (AID 1963580). Note: nearly all actives have a fitted effect of over 45% in size. The method in brief: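 Intracellular ATP, by CellTiter-Glo luminescence, defines viability. HCT-116 p53RE-bla cells, 4,000 per well, were compound-treated in the presence of rat liver microsomes and NADPH for 16 h at 37 C.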
Test [10] has as its target 5-hydroxytryptamine receptor 2A (Homo sapiens) (UniProt P28223). Kind of test: 5-hydroxytryptamine receptor 2A (HTR2A) small molecule antagonists, cell-based qHTS assay (AID 1963586). Note: nearly all actives have a fitted effect of over 45% in size. Note: potency is the fitted concentration of half-maximal effect. The essentials:
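Antagonist-mode intracellular calcium assay: DOI (4 nM) added after 5 min compound pre-incubation at room temperature to dye-loaded HTR2A-CHO cells. Fluorescence followed for 3 min, sampled every second.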

For test [11] the target is unchanged. Kind of test: 5-hydroxytryptamine receptor 2A (HTR2A) small molecule agonists, cell-based qHTS assay (AID 1963587). Note: nearly all actives have a fitted effect of over 30% in size. Note: potency is the fitted concentration of half-maximal effect. The method in brief:
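Kinetic calcium-flux fluorescence (2 min, 1 sec intervals) after compound addition in agonist mode. HTR2A-CHO cells were cultured 18 h, then dye-loaded 1 h at 37 C.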

The target of test [12] is Muscarinic acetylcholine receptor M1 (Homo sapiens) (UniProt P11229). Briefly: Cholinergic receptor muscarinic 1 (CHRM1) small molecule antagonists, cell-based qHTS assay (AID 1963588). Note: nearly all actives have a fitted effect of over 40% in size. The essentials:
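CHRM1-CHO calcium-flux assay, antagonist mode. Cells were seeded 18 h, dye-loaded 1 h at 37 C and given compound for 5 min at RT, then acetylcholine was added at 50nM. FDSS fluorescence was read 3 min; 15 concentrations, three runs.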

The nature of test [13]: cAMP Responsive Elements (CRE) small molecule agonists, cell-based qHTS assay (AID 1963590). The method in brief:
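Agonist mode qHTS in CRE-bla HEK 293T cells: compounds dosed from DMSO for 3 h at 37 C/5% CO2, followed by LiveBLAzer B/G FRET substrate for 2 h at room temperature.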

Test [14] in a line: cAMP Responsive Elements (CRE) small molecule antagonists, cell-based qHTS assay (AID 1963591; active = well fitted inhibition curve with a large enough effect in the signal ratio in the repeat runs, not every such curve was filed as active; the % refers to the signal ratio). The essentials: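 Antagonist mode: test compounds are co-incubated with the adenylyl cyclase activator NKH477 (0.25 uM final) on CRE-bla HEK293T cells for 3 h at 37 °C, followed by LiveBLAzer substrate loading.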
Test [15] addresses Beta-2 adrenergic receptor (Homo sapiens) (UniProt P07550). Briefly: Adrenergic beta2 receptor (ADRB2) small molecule antagonists, cell-based qHTS assay (AID 1963592). Note: nearly all actives have a fitted effect of over 50% in size. Note: potency is the fitted concentration of half-maximal effect. The method in brief:
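Cells (CHO, stable ADRB2 overexpression) incubated 18-20hr at 37C; compounds added from DMSO; agonist mix (1nM isoproterenol, 100uM IBMX, 25uM Ro-20-1724) added; 0.5hr RT; d2-cAMP and anti-cAMP-cryptate added; 1hr RT; 665/615 nm read.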

Test [16] addresses D(2) dopamine receptor (Homo sapiens) (UniProt P14416). Kind of test: Dopamine D2 receptor (DRD2) small molecule antagonists, cell-based qHTS assay (AID 1963595; active = well fitted inhibition curve with a large enough effect in the signal ratio in the repeat runs, with a control signal flat; the % refers to the signal ratio; note: potency is the fitted concentration of half-maximal effect). The method in brief:
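Antagonism was scored as restored cAMP in HEK293-DRD2 cells. These cells were stimulated with 200 nM NKH477 and 12 nM quinpirole for 30 min at room temperature, in the presence of 0.1 mM Ro20-1724.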

Test [17] deals with Muscarinic acetylcholine receptor M1 (Homo sapiens) (UniProt P11229). Kind of test: Cholinergic receptor muscarinic 1 (CHRM1) small molecule agonists, cell-based qHTS assay (AID 1963589). Note: nearly all actives have a fitted effect of over 35% in size. The method in brief:
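Agonist-mode qHTS in CHO cells stably carrying human muscarinic M1. Intracellular calcium is tracked by fluorescence every second after compound transfer; each compound runs at 15 concentrations in three independent runs.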

In test [18] the target is D(2) dopamine receptor (Homo sapiens) (UniProt P14416). Kind of test: Dopamine D2 receptor (DRD2) small molecule agonists, cell-based qHTS assay (AID 1963594). Note: nearly all actives have a fitted effect of over 35% in size. The method in brief:
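cAMP accumulation in DRD2-HEK293 cells measured by HTRF after 1 h detection; compounds added 10 min before NKH477 (200nM […]) forskolin-analogue stimulation, 30 min at room temperature, with Ro20-1724 present at 0.1 mM final.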

Test [19] can be described thus: p53 small molecule agonists, cell-based qHTS assay: qHTS cell viability counter screen (AID 1963581). Note: nearly all actives have a fitted effect of over 45% in size. The method in brief: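 Cells: HCT-116 with p53 response element-driven beta-lactamase. Treatment: 16 h, 37 C, compounds in DMSO. Read: CellTiter-Glo luminescence after 30 min RT.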
The nature of test [20]: p53 small molecule agonists, cell-based qHTS assay (AID 1963582; active = well fitted activation curve with a large enough effect in the signal ratio in the repeat runs, not every such curve was filed as active; the % refers to the signal ratio). The essentials: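 Quantitative HTS in p53RE-bla cells: after a 5 h settling period, compounds delivered in DMSO were left on cells for 16 h at 37 C, and reporter induction was measured as fluorescence following 2 h substrate loading.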

Sequence of Muscarinic acetylcholine receptor M1 (Homo sapiens) (P11229 whole entry, looked up): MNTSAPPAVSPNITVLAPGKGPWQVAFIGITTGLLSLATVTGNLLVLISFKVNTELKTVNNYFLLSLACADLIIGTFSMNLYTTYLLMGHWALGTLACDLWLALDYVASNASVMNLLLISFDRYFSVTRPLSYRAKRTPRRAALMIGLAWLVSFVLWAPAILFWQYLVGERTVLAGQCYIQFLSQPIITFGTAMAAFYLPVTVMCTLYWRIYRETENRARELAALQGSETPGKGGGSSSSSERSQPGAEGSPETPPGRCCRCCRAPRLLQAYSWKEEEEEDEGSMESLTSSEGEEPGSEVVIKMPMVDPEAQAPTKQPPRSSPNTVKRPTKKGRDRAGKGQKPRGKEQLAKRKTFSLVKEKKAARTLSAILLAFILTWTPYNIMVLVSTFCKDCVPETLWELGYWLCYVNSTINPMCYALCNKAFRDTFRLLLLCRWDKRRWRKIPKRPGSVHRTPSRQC
Sequence of KiSS-1 receptor (Homo sapiens) (Q969F8 whole entry, looked up): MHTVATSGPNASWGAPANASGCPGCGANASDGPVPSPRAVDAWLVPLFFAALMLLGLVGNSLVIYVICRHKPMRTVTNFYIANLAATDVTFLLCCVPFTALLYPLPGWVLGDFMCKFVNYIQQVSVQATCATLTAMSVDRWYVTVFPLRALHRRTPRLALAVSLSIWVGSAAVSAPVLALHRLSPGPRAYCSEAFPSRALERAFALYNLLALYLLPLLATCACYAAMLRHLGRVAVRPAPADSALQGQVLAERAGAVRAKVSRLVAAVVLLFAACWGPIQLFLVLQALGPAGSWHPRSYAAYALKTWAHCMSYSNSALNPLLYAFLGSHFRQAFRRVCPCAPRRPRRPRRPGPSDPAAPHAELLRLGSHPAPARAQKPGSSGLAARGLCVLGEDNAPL
Sequence of 5-hydroxytryptamine receptor 2A (Homo sapiens) (P28223 whole entry, looked up): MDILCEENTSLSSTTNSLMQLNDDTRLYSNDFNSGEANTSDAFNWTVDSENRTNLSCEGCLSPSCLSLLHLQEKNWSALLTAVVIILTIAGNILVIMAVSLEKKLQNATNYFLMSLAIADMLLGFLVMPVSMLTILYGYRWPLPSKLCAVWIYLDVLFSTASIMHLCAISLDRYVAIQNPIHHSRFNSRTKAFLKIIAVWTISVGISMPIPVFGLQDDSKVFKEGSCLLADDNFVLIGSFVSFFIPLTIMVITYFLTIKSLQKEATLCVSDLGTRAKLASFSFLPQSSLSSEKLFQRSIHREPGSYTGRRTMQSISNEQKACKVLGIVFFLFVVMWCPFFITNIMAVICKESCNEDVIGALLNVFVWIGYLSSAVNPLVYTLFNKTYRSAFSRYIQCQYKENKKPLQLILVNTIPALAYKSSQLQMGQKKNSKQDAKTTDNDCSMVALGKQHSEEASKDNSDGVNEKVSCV
Sequence of Beta-2 adrenergic receptor (Homo sapiens) (P07550 whole entry, looked up): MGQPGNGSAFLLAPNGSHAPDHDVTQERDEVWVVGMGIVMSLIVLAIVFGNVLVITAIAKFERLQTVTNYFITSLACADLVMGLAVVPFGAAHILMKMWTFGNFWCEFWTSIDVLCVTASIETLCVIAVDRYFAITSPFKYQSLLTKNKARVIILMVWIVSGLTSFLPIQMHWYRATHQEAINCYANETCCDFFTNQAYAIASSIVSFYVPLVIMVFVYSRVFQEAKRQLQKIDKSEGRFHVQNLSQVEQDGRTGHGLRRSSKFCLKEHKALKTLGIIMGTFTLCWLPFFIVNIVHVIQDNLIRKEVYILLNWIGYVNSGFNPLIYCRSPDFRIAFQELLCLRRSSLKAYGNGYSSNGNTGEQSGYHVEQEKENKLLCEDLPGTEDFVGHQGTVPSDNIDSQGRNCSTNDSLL
Sequence of Gonadotropin-releasing hormone receptor (Homo sapiens) (P30968 whole entry, looked up): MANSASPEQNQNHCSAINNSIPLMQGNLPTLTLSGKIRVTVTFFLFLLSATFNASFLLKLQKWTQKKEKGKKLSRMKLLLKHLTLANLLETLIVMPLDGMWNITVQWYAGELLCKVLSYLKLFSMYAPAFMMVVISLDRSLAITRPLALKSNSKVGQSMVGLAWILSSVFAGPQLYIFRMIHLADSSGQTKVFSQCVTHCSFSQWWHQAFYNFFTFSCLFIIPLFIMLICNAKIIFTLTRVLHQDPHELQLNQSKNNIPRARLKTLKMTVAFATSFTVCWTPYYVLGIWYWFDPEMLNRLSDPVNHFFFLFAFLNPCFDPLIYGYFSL
Sequence of D(2) dopamine receptor (Homo sapiens) (P14416 whole entry, looked up): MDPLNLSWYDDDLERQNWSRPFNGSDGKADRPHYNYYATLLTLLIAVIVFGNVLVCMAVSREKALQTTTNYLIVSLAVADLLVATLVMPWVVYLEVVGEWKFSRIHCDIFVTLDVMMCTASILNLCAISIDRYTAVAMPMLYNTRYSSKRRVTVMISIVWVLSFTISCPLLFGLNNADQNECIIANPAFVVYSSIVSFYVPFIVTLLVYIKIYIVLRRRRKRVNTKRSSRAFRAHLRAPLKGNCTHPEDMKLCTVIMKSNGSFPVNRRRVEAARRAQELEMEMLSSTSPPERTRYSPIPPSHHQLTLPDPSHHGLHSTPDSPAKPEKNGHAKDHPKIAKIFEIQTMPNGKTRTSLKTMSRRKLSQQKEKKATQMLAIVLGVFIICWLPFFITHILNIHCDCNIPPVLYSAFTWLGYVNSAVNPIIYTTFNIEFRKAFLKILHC

Regarding `NC(=O)COCCN1CCN(C(c2ccccc2)c2ccc(Cl)cc2)CC1` (stereo unspecified), the Potency result in [1], in test [2], in test [3], in [6], in test [7] and in [8] was “inactive” each time. For the same molecule, the Potency entry in test [9], in [10], in [11], in [12], in [13] and in test [14] was “inactive” in each case. The Potency result in [15] and in [16] was “inactive” each time. Moreover, the outcome in [4] and in test [5] was inactive.

In the case of `O=C(OCC(COC(=O)c1ccccc1)(COC(=O)c1ccccc1)COC(=O)c1ccccc1)c1ccccc1`, the Potency result in test [1], in test [2], in [3], in test [6], in test [7] and in test [8] was “inactive” throughout. Also, the Potency result in [9], in test [12], in [17], in test [15], in [18] and in test [16] was “inactive” throughout. Besides, the outcome in test [4] and in test [5] was inactive.

Turning to `CC(Oc1cc(Cl)ccc1Cl)C(=O)O` (stereo unspecified), the Potency entry in [1], in test [2], in test [3], in test [6], in test [7] and in test [8] was “inactive” each time. Moreover, the Potency result in test [9], in test [10], in test [11], in test [12], in test [17] and in test [15] was “inactive” throughout. For the same molecule, the Potency entry in [18] and in [16] was “inactive” throughout. The outcome in [4] and in test [5] was inactive.

As for `CCCCCCCCOc1ccc(C(=O)O)cc1`, the Potency entry in [1], in [3], in test [6], in test [7], in test [8] and in [9] was “inactive” in each case. Moreover, the Potency entry in test [11], in test [12], in test [17], in test [14], in test [15] and in test [18] was “inactive” in each case. In test [16], the Potency entry is “inactive”. Besides, the Potency in [2] was 60.4 µM (active). The outcome in test [4] and in test [5] was inactive.

With `O=C1NCN(c2ccccc2)C12CCN(CCCC(c1ccc(F)cc1)c1ccc(F)cc1)CC2`, the Potency in [1] is 29.8 µM (active); in test [10], 0.0516 µM (active); in [15], 23.7 µM (active); in test [16] it was 0.0335 µM (active). Also, the Potency entry in test [2], in test [3], in test [6], in [7], in [8] and in test [9] was “inactive” each time. Also, the Potency result in [11], in test [17] and in test [18] was “inactive” each time. The outcome in [4] and in test [5] was inactive.

Take `O=C(O)Cn1c(C(=O)Nc2nc(-c3ccccc3Cl)cs2)cc2ccccc21`: the Potency result in test [1], in test [6], in test [7], in test [8], in test [9] and in test [10] was “inactive” throughout. In addition, the Potency result in test [11], in test [12], in [17], in test [15] and in [16] was “inactive” each time. In addition, the results for the Potency in test [2] and in test [3] were 15 µM (active) and 3.38 µM (active), respectively. Besides, the result in [4] and in [5] was inactive.

On to `NNc1nnc(NN)c2ccccc12`, for which the Potency result in test [1], in test [2], in [3], in [6], in [7] and in test [8] was “inactive” in each case. For the same molecule, the Potency entry in test [19], in test [20], in test [11], in test [12], in test [17] and in [13] was “inactive” each time. In addition, the Potency result in test [14], in test [15], in test [18] and in test [16] was “inactive” throughout. Also, the outcome in test [4] and in [5] was inactive.

`O=C(NCCc1c[nH]c2ccccc12)c1cccnc1`: the Potency result in test [1], in test [2], in test [3], in [6], in test [7] and in test [8] was “inactive” throughout. For the same molecule, the Potency result in [19], in test [20], in [12], in test [17], in test [13] and in test [15] was “inactive” throughout. In test [16], the Potency entry was “inactive”. Also, the result in test [4] and in [5] was inactive. Moreover, in [11], the Potency is 3.01 µM (active).
